Several values for one entry are separate records, joined by “and”; a condition that tells them apart may be missing. Identical values can stand only once. Activity calls are given as the source filed them. Unless noted, the rule behind the calls is not given here.

One may read the viability as a read-out of living cells in per cent, often relative to untreated cells. What is called inhibition is the drop in the measured response relative to a control, in per cent.

Tested on in the first test: not listed separately
Nature of the test: compounds altering viability of human ES cells (AID 493140).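 Note: cells exposed to compounds for four days before counting.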 The note with it: human embryonic stem cell survival screen; stronger effect = higher value.
`CC(C(=O)O)c1ccc(-c2ccccc2)c(F)c1` (stereo unspecified): the survival is 4.67 (inactive).

Take `CN(C)c1nc(N(C)C)nc(N(C)C)n1`: the survival is 2.92 (inactive).

As to `CC(C)NCC(O)COc1cccc2ccccc12` (stereo unspecified), the survival is 5.92 (inactive) and 9.92 (inactive) and 3.58 (inactive).

In the case of `C[N+]1(C)CCCC(OC(=O)C(O)(c2ccccc2)c2ccccc2)C1` (stereo unspecified), the survival was 8 (inactive).

Take `CC(C)NCC(O)COc1ccc(CC(N)=O)cc1` (stereo unspecified): the survival was 4.33 (inactive).

With `CNCCC(Oc1ccc(C(F)(F)F)cc1)c1ccccc1` (stereo unspecified), the survival is 3.58 (inactive).

As to `CC1=C(/C=C/C(C)=C/C=C/C(C)=C\C(=O)O)C(C)(C)CCC1`, the survival is 10.8 (inactive) and 52.6 (inactive).

Tested on in the next test: not listed separately
Put plainly: P. berghei load reduction in hepatocytes – cell-based, HepG2, luciferase luminescence, HepG2 viability, primary screen (AID 624349; in the data active = parasite load remaining mostly below about 12%, no sharp cut-off; inactive = mostly above about 10%;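 note: 100% = mean of DMSO negative control wells on the same plate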). The note with it: P. berghei liver stage in HepG2, luciferase luminescence, concentration not given here; parasite load remaining: stronger effect = lower value; viability: measured here: HepG2 viability without parasites.
As to `Cc1cccc(C)c1NC(=O)C1CCCCN1C` (stereo unspecified), the viability was 85.7% and 198% and 72.6%; the parasite load remaining was 174% (inactive) and 77.7% (inactive) and 69.1% (inactive).

As to `COc1ccc(/C=C/C(=O)Nc2ccccc2C(=O)O)cc1OC`, the parasite load remaining is 13.7% (inactive) and 10.8% (inactive) and 12.8% (inactive); the viability is 99.2% and 76.6% and 140%.

Take `CCCCC(=O)N(Cc1ccc(-c2ccccc2-c2nn[nH]n2)cc1)[C@H](C(=O)O)C(C)C`: the viability was 89.7% and 98.7% and 73.8%; the parasite load remaining is 147% (inactive) and 47.5% (inactive) and 92.3% (inactive).

Turning to `Cc1occc(=O)c1O`, the viability is 68.2% and the parasite load remaining was 65.4% (inactive).

Turning to `COc1ccc(-c2cc(=O)c3c(OC)c(OC)c(OC)c(OC)c3o2)cc1OC`, the parasite load remaining was 46.2% (inactive) and the viability was 66.9%.

Regarding `O=[N+]([O-])c1cccc2cn[nH]c12`, the viability came out at 68.7% and the parasite load remaining was 55.2% (inactive).

`COc1ccc(C[C@H](N)C(=O)N[C@H]2[C@@H](O)[C@H](n3cnc4c(N(C)C)ncnc43)O[C@@H]2CO)cc1`: the parasite load remaining was -0.025% (inactive) and -0.34% (inactive); the viability is 17.9% and 1%.

The test system of the next test is Hepatitis C virus NS3 helicase. Put plainly: blockers of NS3h binding to ssDNA – biochemical, fluorescence polarization, LOPAC1280 library, primary screen (AID 687035; in the data active = inhibition above about 37%). The note with it: Purified HCV NS3 helicase, Cy5-dT15 ssDNA binding fluorescence polarization; stronger effect = higher value; concentration not given here.
As for `COc1ccc(/C=C/C(=O)Nc2ccccc2C(=O)O)cc1OC`, the inhibition is 1% (inactive).

For the compound `O=c1ccc2ccc(O)c(O)c2o1`, the inhibition was 0% (inactive).

For the compound `CN(C)c1nc(N(C)C)nc(N(C)C)n1`, the inhibition was 0% (inactive).

As to `CC(C)NCC(O)COc1cccc2ccccc12` (stereo unspecified), the inhibition was -4% (inactive).

For the compound `O=[N+]([O-])c1cccc2cn[nH]c12`, the inhibition is -1% (inactive).

For `CC(C)NCC(O)COc1ccc(CC(N)=O)cc1` (stereo unspecified), the inhibition is -1% (inactive).

`CNCCC(Oc1ccc(C(F)(F)F)cc1)c1ccccc1` (stereo unspecified): the inhibition is -3% (inactive).

On to `CC1=C(/C=C/C(C)=C/C=C/C(C)=C\C(=O)O)C(C)(C)CCC1`, for which the inhibition is 1% (inactive).

Tested on in another test: not listed separately
Nature of the test: compounds altering Cy5-DNA-NS3h complex signal – biochemical, LOPAC1280, artefact control for HCV NS3 helicase inhibitor project (AID 687037). The note with it: Cy5-DNA-NS3h complex fluorescence interference counterscreen. (The purpose of a counterscreen is to sort out artefacts and off-target activity.)
For the compound `COc1ccc(/C=C/C(=O)Nc2ccccc2C(=O)O)cc1OC`, the fluorescence ratio (interference) was 1 (inactive).

For `O=c1ccc2ccc(O)c(O)c2o1`, the fluorescence ratio (interference) was 1.1 (inactive).

Regarding `CN(C)c1nc(N(C)C)nc(N(C)C)n1`, the fluorescence ratio (interference) is 0.9 (inactive).

Take `CC(C)NCC(O)COc1cccc2ccccc12` (stereo unspecified): the fluorescence ratio (interference) is 1 (inactive).

On to `O=[N+]([O-])c1cccc2cn[nH]c12`, for which the fluorescence ratio (interference) is 1 (inactive).

On to `CC(C)NCC(O)COc1ccc(CC(N)=O)cc1` (stereo unspecified), for which the fluorescence ratio (interference) was 0.9 (inactive).

For `CNCCC(Oc1ccc(C(F)(F)F)cc1)c1ccccc1` (stereo unspecified), the fluorescence ratio (interference) is 1 (inactive).

Regarding `CC1=C(/C=C/C(C)=C/C=C/C(C)=C\C(=O)O)C(C)(C)CCC1`, the fluorescence ratio (interference) is 0.9 (inactive).

Tested on in the next test: not listed separately
Nature of the test: signal quenchers or enhancers, Cy5 substrate/SSB – biochemical, NIH Clinical Collection, E. coli SSB, artefact control for HCV NS3 helicase inhibitor project (AID 743268). The conditions noted are these: Cy5-oligo bound E. coli SSB, fluorescence interference.
For the compound `CS(=O)(=O)c1ccc(C2=C(c3ccccc3)C(=O)OC2)cc1`, the fluorescence ratio was 1.03 (inactive).

Take `Cc1cccc(C)c1NC(=O)C1CCCCN1C` (stereo unspecified): the fluorescence ratio is 0.96 (inactive).

As for `COc1ccc(/C=C/C(=O)Nc2ccccc2C(=O)O)cc1OC`, the fluorescence ratio was 1.05 (inactive).

As to `CCCCC(=O)N(Cc1ccc(-c2ccccc2-c2nn[nH]n2)cc1)[C@H](C(=O)O)C(C)C`, the fluorescence ratio is 1.07 (inactive).

On to `CC(C(=O)O)c1ccc(-c2ccccc2)c(F)c1` (stereo unspecified), for which the fluorescence ratio is 0.95 (inactive) and 0.99 (inactive).

`Nc1ncnc2c1ncn2[C@@H]1O[C@H](CO)[C@@H](O)[C@@H]1O`: the fluorescence ratio is 1 (inactive).

As to `CN(C)c1nc(N(C)C)nc(N(C)C)n1`, the fluorescence ratio was 1.08 (inactive).

As to `Cc1occc(=O)c1O`, the fluorescence ratio is 1 (inactive).

For `COc1ccc(-c2cc(=O)c3c(OC)c(OC)c(OC)c(OC)c3o2)cc1OC`, the fluorescence ratio is 1.01 (inactive).

For `CC(C)NCC(O)COc1cccc2ccccc12` (stereo unspecified), the fluorescence ratio is 1.01 (inactive).

For `COC(=O)[C@H](c1ccccc1Cl)N1CCc2sccc2C1`, the fluorescence ratio was 1 (inactive).

Take `C[N+]1(C)CCCC(OC(=O)C(O)(c2ccccc2)c2ccccc2)C1` (stereo unspecified): the fluorescence ratio was 1.02 (inactive).

Take `O=[N+]([O-])c1cccc2cn[nH]c12`: the fluorescence ratio is 0.99 (inactive).

As to `C[C@H]1COc2c(N3CCN(C)CC3)c(F)cc3c(=O)c(C(=O)O)cn1c23`, the fluorescence ratio is 1.03 (inactive).

For `CC(C)NCC(O)COc1ccc(CC(N)=O)cc1` (stereo unspecified), the fluorescence ratio was 1.03 (inactive).

For `CNCCC(Oc1ccc(C(F)(F)F)cc1)c1ccccc1` (stereo unspecified), the fluorescence ratio is 1.04 (inactive).

In the case of `CC1=C(/C=C/C(C)=C/C=C/C(C)=C\C(=O)O)C(C)(C)CCC1`, the fluorescence ratio is 1.01 (inactive).

As to `CCc1ccc(CCOc2ccc(CC3SC(=O)NC3=O)cc2)nc1` (stereo unspecified), the fluorescence ratio is 1.03 (inactive).

In the case of `CC[C@H]1OC(=O)[C@H](C)[C@@H](O[C@H]2C[C@@](C)(OC)[C@@H](O)[C@H](C)O2)[C@H](C)[C@@H](O[C@@H]2O[C@H](C)C[C@H](N(C)C)[C@H]2O)[C@](C)(OC)C[C@@H](C)C(=O)[C@H](C)[C@@H](O)[C@]1(C)O`, the fluorescence ratio is 1.06 (inactive).

Values taken from PubChem BioAssay.
